Test results taken from PubChem BioAssay AID1813 (Broad Institute, 2009).
Screen size: about 300,000 compounds; about 2,500 (0.83%) were called active. The full list was thinned out, with actives kept by preference. A number with no mark means an inactive call. Rule as the data show it: active = inhibition above about 60%; inconclusive = no clear call, values can overlap the other calls; inactive = below that.

Assay: MLPCN primary screen, SNCA 5' untranslated region (AID 1813);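 also: H4 neuroglioblastoma cells stably carrying SNCA 5'UTR luciferase fusion; 0% = DMSO wells and 100% = positive control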
Settings: alpha-synuclein 5'UTR reporter, inhibitor activity; hits give high values; tested at 7.5 µM

SMILES | inhibition
O=C(NCCc1ccccc1)C(=O)NCC1OCCN1S(=O)(=O)c1cccs1 (centres undefined) | 2.43%
COc1ccc(CC(=O)N/N=C(\C)c2ccccn2)cc1 | 77.7% (active)
Cc1cccc(-c2nc(Nc3ccc(O)cc3)c3ccccc3n2)c1 | 2.9%
COc1ccc(C2CC(=O)Nc3cc(C)c(C)cc32)c(OC)c1OC (centres undefined) | 22.4%
O=C(CN1C(=O)C2C3C=CC(C3)C2C1=O)Nc1nc(-c2ccccn2)cs1 (centres undefined) | 82.4% (active)
CC(C)(C)c1ccc(OC2=CS(=O)(=O)c3ccccc32)cc1 | -110%
CCc1ccc2nc(N(CCCN(C)C)C(=O)c3ccc4c(c3)OCCO4)sc2c1 | -34.6%
CC(CNS(=O)(=O)c1ccc(Br)cc1)CN(C)C (centres undefined) | 22%
CC(=O)c1ccc(S(=O)(=O)N2CCN(c3nc4c(C)c(C)ccc4cc3C#N)CC2)cc1 | 15.2%
COc1ccc(-c2cn3ccc(C)cc3n2)cc1 | 92.2% (active)
O=C1CCCC2=C1C(c1cccs1)n1nc(SCc3ccccc3)nc1N2 (centres undefined) | 37.2%
Cc1cccnc1NC(=O)c1cccc(S(=O)(=O)N2CCN(c3ccc(F)cc3)CC2)c1 | 26.9%
CN(C(=O)c1cc2c(=O)n3ccccc3nc2s1)C1CCCCC1 | -42.4%
CCn1nc(C)c(NC(=O)/C=C/c2ccc(OC)c(COc3ccc(Br)cc3)c2)c1C | 61.8% (active)
CC(C)(C)C(=O)Nc1ccc(-c2cn3cccnc3n2)cc1 | -130%
CC(=O)Nc1ccc(NC(=O)CCCNC(=O)c2ccc(Cl)cc2)cc1 | 19.3%
Cc1cccc(N2CCN(S(=O)(=O)c3ccc4[nH]c(=O)c(=O)[nH]c4c3)CC2C)c1 (centres undefined) | 3.92%
O=C(c1ccc(F)cc1)N1CCC(n2nnc3ccccc32)CC1 | 6.11%
O=C(N/N=C/c1ccc(OC(=O)c2ccccc2Cl)cc1)c1ccc(O)cc1 | -1.64%
COc1ccccc1Cn1c(=S)[nH]c2cc(C(=O)N3CCN(C)CC3)ccc2c1=O | 30.1%
COc1ccc(CN2[C@@H](CC(=O)O)c3cc(F)ccc3S2(=O)=O)cc1 | -3.17%
CCOC(=O)N1CCN(C(=O)C(=O)Nc2sc3c(c2C#N)CC(C)(C)OC3)CC1 | -17.6%
COc1ccc(-n2c(C)nn(CC3CC3)c2=O)cc1 | 5.05%
CCC(=O)Nc1nc2ccccc2n1Cc1ccccc1C | 65.5% (active)
COc1ccc(/C=C/C(=O)Nc2ccc(C34CC5CC(CC(O)(C5)C3)C4)cc2)cc1OC | 76.5% (active)
COc1cc2cc(C(=O)N/N=C/c3cccc(OC)c3OC)[nH]c2cc1OC | 22.3%
COc1ccc(NS(=O)(=O)c2cc3c(cc2C)N(C(C)=O)CCO3)cc1 | 11.8%

SMILES | inhibition
CCCCCN(C(=O)NC(=O)Nc1cccc(C)c1C)S(C)(=O)=O | -23.1%
COc1ccc(S(=O)(=O)N2CCC(C(=O)NCCC(=O)NCc3cccc(OC)c3)CC2)cc1 | 11.4%
COc1ccccc1N=Cc1c(O)c2ccccc2oc1=O | 3.79%
Cc1c(C(=O)N2CCCc3ccccc32)sc2nc(-c3ccccc3)cn12 | -83.5%
Cc1ccc(C(C)C)c(OCc2nnc(SCC(=O)Nc3nccs3)n2C)c1 | -2.72%
Cc1c(Cl)c([N+](=O)[O-])nn1CCCC(=O)Nc1cc(Cl)ccc1Cl | 12.6%
O=C(Oc1cccc(N2C(=O)C3C4c5ccccc5C(c5ccccc54)C3C2=O)c1)c1ccco1 (centres undefined) | 2.5%
COC(=O)Cc1[nH]n(-c2nc3ccccc3s2)c(=O)c1C(C)=Nc1ccc(OC)cc1 | 68.9% (active)
C/C=C/c1ccc(OCC(=O)OCC(=O)Nc2c(C)nn(-c3ccccc3)c2C)c(OC)c1 | 3.02%
Cc1nc2ccccc2c(=O)n1-c1ccc(F)c(NC(=O)c2cccs2)c1 | 9.3%
O=c1c2cc(-c3ccccc3)sc2nc2n1N=C(c1cccs1)CS2 | -105%
CC[n+]1cc(C)ccc1/C=C/c1ccc(N(C)C)cc1 | 90.6% (active)
CCN(CC)S(=O)(=O)c1ccc(N2CCCC2)c(NS(=O)(=O)c2cccs2)c1 | -11.1%
CN(C)c1ccc(/C=N\S(=O)(=O)c2ccccc2)cc1 | -6.91%
CCOc1cc(N2CCOCC2)c(OCC)cc1NC(=O)c1cc(C)nc2ccccc12 | 7.38%
CC[C@]1(O)CC2CN(CCc3c([nH]c4ccccc34)[C@@](C(=O)OC)(c3cc4c(cc3OC)N(C=O)[C@H]3[C@@](O)(C(=O)OC)[C@H](OC(C)=O)[C@]5(CC)C=CCN6CC[C@]43[C@@H]65)C2)C1 (some centres undefined) | 102% (active)
CCCCCc1ccc(-c2cn(Cc3ccc4ccccc4c3)nn2)cc1 | -16.4%
CC(=O)Cc1nsc(NC(=O)c2ccc(Cl)cc2Cl)n1 | -9.27%
CCOc1cccc(/C=C/c2ccc3ccccc3n2)c1OC(C)=O | 49.2%
CN(CC(=O)Nc1c(Cl)cccc1Cl)C(=O)c1ccncc1 | 8.69%
Cc1c(C(=O)N2CCCc3ccccc32)oc2ccccc12 | -96.2%
CSCCC(NS(=O)(=O)c1ccc2c(c1)oc(=O)n2C)C(=O)NC1CCCc2ccccc21 (centres undefined) | 1.15%
CC(C)(C)c1ccc(Oc2ccc(N)cc2)cc1 | 112% (active)
Cc1cc(NC(=O)C(C)N2C(=O)c3ccccc3S2(=O)=O)no1 (centres undefined) | -18.2%
CCO[C@H]1OC(C(=O)N2CCN(Cc3ccccc3)CC2)=C[C@@H](c2cn(C(C)=O)c3ccccc23)[C@@H]1CCCO | 14.2%
O=C(CN1C(=O)c2ccccc2S1(=O)=O)NC1CCCCC1 | 6.72%
O=C(Cc1ccccc1)N1N=C(c2ccncc2)CC1(O)C(F)(F)F (centres undefined) | 18.6%
